Compound activity from PubChem.
A selection: hits, their analogues and other compounds. The true share with any hit is near 19%.
MCF10A rereplic: induces DNA re-replication in MCF 10a normal breast cells; AID 624296; 350,000 compounds, 2.9% hits; MCF 10A DNA re-replication, Hoechst nuclear intensity, 48 h; Potency, µM (titrated, usually from 46.1 µM), inactives show top-dose activity, positive = re-replication, usual class: activators; further: potency means the concentration at half of the fitted maximal effect; % of control where 0% means no effect; nearly all actives have a fitted effect of over 50% in size
DT40 TDP1 no CPT: qHTS for Inhibitors of human tyrosyl-DNA phosphodiesterase 1 (TDP1): qHTS in cells in absence of CPT; 420,000 compounds, 15% hits; AID 686978, 2013; DT40 Tdp1-/- hTDP1 cells, no CPT, ATP luminescence, 48 h; Potency, µM (titrated, usually from 46.2 µM), without a hit: at the top dose activity change, negative = growth inhibition, most hits filed as inhibitors; further: potency means the concentration at half of the fitted maximal effect; on the % scale 0 is the no-effect control and ±100 the full control effect; nearly all actives have a fitted effect of over 55% in size
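A cellular qHTS used chicken DT40 cells lacking endogenous Tdp1 but carrying stably transfected human TDP1. Compounds were applied without camptothecin, and cell growth kinetics were judged by ATP-dependent luminescence after ≥48 hr.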
IL-1B inflam inh: blocks inflammasome-driven IL-1 beta release. THP-1 LPS/ATP IL-1B secretion, AlphaLISA, 16 h; active compounds read low. activity change, % at 57.5 µM. 360,000 compounds, 4.7% hits; in the data active means activity change below about -50%; inconclusive means mostly about -30% to -49%; further: on the % scale 0 is the no-effect control and ±100 the full control effect
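THP-1 cells pretreated 1 hr with compounds (up to 57.5 uM final), then stimulated with LPS (250 ng/mL final) plus ATP (1.25 mM final); secreted IL-1B measured by AlphaLISA after 16 hr, decreased signal indicating inhibition.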
DT40 TDP1 CPT: growth inhibition of DT40 Tdp1-/-;hTDP1 cells with camptothecin (screen for TDP1 inhibitors) | chicken DT40 Tdp1-/-;hTDP1 cells + 20 nM CPT, ATP luminescence, 48 h | Potency, µM (titrated, usually from 46.2 µM), inactives show at the highest dose activity change, negative = growth inhibition, hits mostly inhibitors | 420,000 compounds, 12% hits | AID 686979; further: potency means the concentration at half of the fitted maximal effect; on the % scale 0 is the no-effect control and ±100 the full control effect; nearly all actives have a fitted effect of over 55% in size
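Cell growth measured by CellTiter-Glo luminescence after a minimum 48 h, 37 C compound exposure with 20 nM CPT in Tdp1-knockout DT40 cells stably expressing hTDP1, seeded 400/well; qHTS titration format.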
Chronic BCR inh: inhibitors of chronic active B-cell receptor signaling | AID 493014 | 340,000 compounds, 0.05% hits | ABC-DLBCL IkBa-CBG/CBR reporter, luminescence ratio, 4 h | Potency, µM (highest dose often 46.1 µM), for inactives: at the top dose activity change, negative = inhibition, most hits filed as inhibitors; active means well fitted inhibition curve with a large enough effect in the signal ratio, with a control signal flat, not every such curve was filed as active; inconclusive means small, poorly fitted or top-dose-only effect, or effect the other way, or a change in a side signal; the % refers to the signal ratio;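 further: potency means the concentration at half of the fitted maximal effect; plate controls were basal doxycycline-induced cells for no effect and cells given 10 µM MG132 for full effect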
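TMD8 ABC-DLBCL cells carrying doxycycline-inducible green luciferase fused to IkappaBalpha plus unfused red luciferase were exposed to compounds (up to 46 uM) for 4 hrs at 37C. Activity came from the overlap-corrected green/red luminescence ratio.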
SW480 rereplic: inducers of DNA re-replication in SW480 colon cancer cells | SW480 DNA re-replication, Hoechst DNA content imaging, 48 h | AID 624297 | 340,000 compounds, 1.8% hits | Potency, µM (doses to about 46.1 µM), for inactives: top-dose re-replication activation, most hits filed as activators; further: potency means the concentration at half of the fitted maximal effect; % of control where 0% means no effect; nearly all actives have a fitted effect of over 55% in size
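Image-based DNA-content assay: after two days of treatment, nuclei were labelled with the DNA dye Hoechst and imaged, and hits were compounds raising the count of nuclei showing high fluorescence intensity.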
Numbers without * were called inactive; ? = inconclusive; . = not tested or not shown; [ ] = remark or other dose. Unless noted, the call rests on the fitted dose curve; in most records, active means well fitted curve in the direction sought with a large enough effect; inconclusive means small, poorly fitted or top-dose-only effect, or another doubt; inactive means no such curve, though single readings can be large; an effect the other way counts as inactive or inconclusive.

SMILES	MCF10A rereplic	DT40 TDP1 no CPT	IL-1B inflam inh	DT40 TDP1 CPT	Chronic BCR inh	SW480 rereplic
CCCN(CCC)C(=S)NC(=O)c1ccc(Cl)cc1Cl	?	?	30	18µM*	-8%	?
Cn1c(=NC(=O)CCS(=O)(=O)c2ccccc2)sc2cc(F)ccc21	1%	?	11	?	?	?
CCOc1ccc(-n2cc(C(=O)Nc3ccc(Cl)cn3)c3cc(OC)c(OC)cc3c2=O)cc1	?	-27%	-5	2.9µM*	4%	11%
CCOc1ccccc1C(=O)N1c2ccccc2Sc2ccccc21	?	13µM*	-8	10µM*	?	24%
COc1cc(NC(=O)CN2C(=O)c3ccccc3Sc3ccc(C(=O)N4CCCC4)cc32)cc(OC)c1	.	?	.	1%	2%	.
Cc1ccc2[nH]c3c(=O)n(N)c(=O)[nH]c3c2c1	7%	-6%	-15	-2%	0%	-29%
CCOc1ccccc1OCCCC(=O)NNC(=O)c1cc(C)oc1C	3%	-2%	?	-8%	-3%	-3%
COc1ccc(C(=O)Nc2ccc(C(=O)O)cc2NC(=O)c2ccc(OC)cc2)cc1	?	-5%	0	-2%	7%	-29%
CC(C)(C)NCc1cc(Cl)ccc1OCc1ccccc1F	19%	?	-144*	-40%	-3%	-6%
CC(C)C(C)NC(=O)CN1C(=O)NC(c2ccccc2)(c2ccccc2)C1=O (centres undefined)	-2%	0%	-67*	8%	9%	-10%
Cn1c(=O)cc(SCC(=O)NCc2ccc(F)cc2)c2ccc(Cl)cc21	.	3.3µM*	.	2.6µM*	.	.
COc1ccccc1C1=Nn2c(nnc2C2CCCCC2)SC1	19%	-28%	?	-30%	-20%	-5%
Cc1cnc(SCc2ccccn2)nc1C1CCCN(Cc2ccsc2)C1 (centres undefined)	.	15µM*	.	15µM*	.	.
COc1ccc(OCC(O)CN2CCN(Cc3ccc4c(c3)OCO4)CC2)cc1 (centres undefined)	11%	-9%	0	-2%	-3%	0%
COCc1nnc(NC(=O)c2c(-c3c(Cl)cccc3Cl)noc2C)s1	2%	?	20	13µM*	0%	-9%
O=C(NC1CCCc2ccccc21)c1n[nH]c(=O)c2ccccc12 (centres undefined)	11%	6.5µM*	-8	?	-5%	1%
O=C(O)C1CC=CCC1C(=O)N1CCN(c2nc(-c3ccccc3)c3ccccc3n2)CC1 (centres undefined)	9.2µM*	?	-63*	18µM*	-6%	?
O=C(Nc1cccc(F)c1)c1ccc2snnc2c1	.	-7%	.	0%	.	.
O=C(Nc1ccc2oc(-c3cccc4c(Br)cccc34)nc2c1)c1ccc(F)cc1	.	10µM*	.	?	.	.
COc1ccc(C=O)cc1COc1ccc2c(c1)OCO2	?	4.6µM*	47	3.7µM*	?	3.7µM*
O=C(c1ccco1)N1CCC2(CCCN(Cc3ccncc3)C2)CC1	.	-23%	.	4%	.	.
CCOc1ccc(/C=N/NC(=O)c2c(C)n(C)c3ccc(OC)cc23)cc1	12µM*	5.8µM*	27	5.2µM*	-7%	?
COc1ccc(Br)cc1/C=N/NC(=O)C(c1ccncc1)N1CCOCC1 (centres undefined)	15%	23µM*	21	?	-5%	3%
CC(Cc1cccnc1)NC(=O)c1cc(COc2ccc(F)cc2F)on1 (centres undefined)	-1%	21µM*	-3	16µM*	-8%	-2%
CCCCNC(=O)Nc1nnc(-c2ccc(OCC)cc2)o1	-8%	?	-10	?	-12%	1%
C[C@H](NC(=O)[C@@H]1CSC2c3ccccc3C(=O)N21)C(=O)NCc1c(F)cccc1Cl (some centres undefined)	7%	?	-3	?	1%	-3%
